This is a sample that favours compounds with a hit; in the whole collection about 12% have one here.
USP28 block = human USP28 deubiquitinase inhibition; Q96RU2; purified USP28, Ub-rhodamine cleavage fluorescence, 30 min; inhibition, % at 25 µM; actives 3% (n = 47,000); AID 1645857
OTUD3 inh = blocks human OTUD3 ubiquitin-rhodamine cleavage. actives 0.7% (n = 47,000). Q5T2D3. AID 1645858. inhibition, % at 25 µM. purified OTUD3, Ub-rhodamine fluorescence, 2 h
USP30 inh = human USP30 deubiquitinase inhibition; Q70CQ3; purified USP30, Ub-rhodamine cleavage fluorescence; inhibition, % at 25 µM; actives 5.3% (n = 47,000); AID 1645860
Target sequence (Q70CQ3 whole entry, looked up): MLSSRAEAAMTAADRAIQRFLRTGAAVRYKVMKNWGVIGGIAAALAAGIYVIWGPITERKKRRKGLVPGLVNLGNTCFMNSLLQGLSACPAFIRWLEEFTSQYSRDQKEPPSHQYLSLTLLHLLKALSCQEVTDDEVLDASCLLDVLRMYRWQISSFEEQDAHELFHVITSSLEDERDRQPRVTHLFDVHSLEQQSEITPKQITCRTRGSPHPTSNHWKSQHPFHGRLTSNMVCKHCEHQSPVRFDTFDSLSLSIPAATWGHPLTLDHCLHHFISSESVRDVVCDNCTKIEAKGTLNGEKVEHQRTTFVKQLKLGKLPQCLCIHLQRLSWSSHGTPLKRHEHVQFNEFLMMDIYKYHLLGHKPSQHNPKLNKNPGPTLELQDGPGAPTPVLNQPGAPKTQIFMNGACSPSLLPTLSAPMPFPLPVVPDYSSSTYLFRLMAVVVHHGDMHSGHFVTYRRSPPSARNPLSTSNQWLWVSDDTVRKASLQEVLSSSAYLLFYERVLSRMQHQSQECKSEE
USP17 block = human USP17-like deubiquitinase inhibition. A8MUK1. purified USP17, Ub-rhodamine cleavage fluorescence, 3 h. inhibition, % at 50 µM. actives 6.5% (n = 47,000). AID 1645855
Numbers without * were called inactive. No stated cut-off is given here; in the data, active means inhibition above about 30%; inactive means the rest.

CC1CCCN(C(=O)c2cn(-c3ccc(S(=O)(=O)N4CCCC(C)C4)cn3)cn2)C1 (centres undefined) was read as USP28 block 10, OTUD3 inh 11, USP30 inh 38* and USP17 block 6.
`CC(=O)c1ccccc1NC(=O)Cc1ccc(-c2ccccc2)cc1` gave USP28 block -12, OTUD3 inh -65, USP30 inh -274 and USP17 block -12.
C/C(=C\Cc1c(O)cc(C)c(C=O)c1O)CC[C@@]1(C)[C@H](C)CCC(=O)[C@@H]1C was read as USP28 block 7, OTUD3 inh -3, USP30 inh 28 and USP17 block 50*.
`O=C(NCc1ccccc1)c1ccccc1N1CCS(=O)(=O)CC1` gave USP28 block 8, OTUD3 inh 17, USP30 inh 24 and USP17 block 7.
Screening COc1ccc(OC)c(NC(=O)c2cc(Cl)ccc2OC)c1 returned USP28 block 14, OTUD3 inh 0, USP30 inh 16 and USP17 block 62*.
`Cc1ncsc1C(=O)N1CCC[C@@H]2NC(=O)c3ccccc3OCC/C=C/C[C@@H]21` gave USP28 block 14, OTUD3 inh 10, USP30 inh 3 and USP17 block 3.
Screening COC(=O)c1ccc(NC(=O)C[n+]2cc(-c3ccc(Cl)cc3)n3c2CCC3)cc1 returned USP28 block 6, OTUD3 inh 2, USP30 inh 21 and USP17 block -15.
O=C(OC(c1ccccc1)c1nccc2ccccc12)c1ccc(F)cc1 (centres undefined) was read as USP28 block 0, OTUD3 inh 5, USP30 inh -5 and USP17 block -6.
COc1ccc(NC(=O)CSc2oc(-c3ccc(C)cc3)nc2S(=O)(=O)c2ccc(Br)cc2)c(OC)c1 was read as USP28 block 10, OTUD3 inh 5, USP30 inh 16 and USP17 block 59*.
Cc1ccc(COc2cc(C(=O)NCc3ccccc3)c3ccccc3n2)cc1 was read as USP28 block -8, OTUD3 inh -8, USP30 inh 1 and USP17 block -20.
Screening CCN1CCN(CCCNC(=O)c2ccc3c(=O)n(CCc4ccccc4)c(=O)[nH]c3c2)CC1 returned USP28 block 13, OTUD3 inh 10, USP30 inh 32* and USP17 block 3.
`CC(=O)c1cc(-c2ccc(F)cc2)n(CC(=O)Nc2cccc(C)c2C)c1C` gave USP28 block 22, OTUD3 inh 35*, USP30 inh 73* and USP17 block 52*.
For COc1cccc(NC(=O)c2cc(-c3cccs3)on2)c1 the results were USP28 block 32*, OTUD3 inh -4, USP30 inh 34* and USP17 block 39*.
CCC(NC(=O)c1ccc2c(c1)OCO2)c1ccccc1 (centres undefined) was read as USP28 block -10, OTUD3 inh -10, USP30 inh 3 and USP17 block -22.
For COc1ccc2c(c1)CC(C(=O)NCc1ccccc1)CO2 (centres undefined) the results were USP28 block 6, OTUD3 inh 0, USP30 inh 4 and USP17 block 6.
Screening CC(=O)N1CCCC(c2nc(N3CCOCC3)ncc2-c2cccnc2)C1 (centres undefined) returned USP28 block 24, OTUD3 inh 18, USP30 inh 37* and USP17 block 23.
`Cc1c(Cc2ccccc2)c(=O)oc2cc3occ(-c4ccc5ccccc5c4)c3cc12` gave USP28 block -13, OTUD3 inh -39, USP30 inh -115 and USP17 block 32*.
Cc1ccc(NC(=O)C2CCN(c3cncnc3N3CCCC3)CC2)cc1 was read as USP28 block 90*, OTUD3 inh -9, USP30 inh 0 and USP17 block -18.
COc1ccc(-n2ccn3c(CCC(=O)NCc4ccc(F)cc4)nnc3c2=O)cc1 was read as USP28 block -2, OTUD3 inh 10, USP30 inh 17 and USP17 block 69*.
Screening O=c1c2ccccc2ncn1C1CCN(S(=O)(=O)c2ccccc2F)CC1 returned USP28 block -7, OTUD3 inh -4, USP30 inh -13 and USP17 block 51*.
`N#C/C(=C\c1cccc(Oc2ncccn2)c1)c1ccc2c(c1)OCO2` gave OTUD3 inh 12 and USP17 block 30*.
For O=S(=O)(Cc1ccc(F)cc1)c1c[nH]c2ccccc12 the results were USP28 block 7, OTUD3 inh 5, USP30 inh -9 and USP17 block 28.
For O=S(=O)(NCCc1nc(-c2ccc(Cl)cc2)no1)c1ccc(F)cc1 the results were USP28 block 18, OTUD3 inh 27, USP30 inh 39* and USP17 block 26.
For CC1OC2OC1C=Cc1cccc(O)c12 (centres undefined) the results were USP28 block 2, OTUD3 inh 11, USP30 inh -11 and USP17 block -19.
Cc1nc(C2CCCN(S(=O)(=O)c3ccc(Cl)cc3)C2)nc2c1CCC(=O)N2C (centres undefined) was read as OTUD3 inh 5 and USP17 block 2.
Screening CN(C)c1cccc(C2CN(C(=O)c3cnn4cccnc34)CCO2)n1 (centres undefined) returned USP28 block 8, OTUD3 inh 4, USP30 inh -13 and USP17 block 1.
COCCCNC(=O)c1ccc(Cn2c(=O)c3ccccc3n(CC(=O)Nc3ccc4c(c3)OCCO4)c2=O)cc1 was read as USP28 block -4, OTUD3 inh -3, USP30 inh -4 and USP17 block -1.
`CCCc1c(C(=O)NC2CCCCC2)cnn1-c1ccc(Cl)cc1` gave USP28 block 7, OTUD3 inh 5, USP30 inh 21 and USP17 block 36*.
`Cc1cc(NC(=O)c2cc(-c3cccnc3)n[nH]2)ccc1Br` gave USP28 block 48*, OTUD3 inh 18, USP30 inh 68* and USP17 block 33*.
COCCCn1c(-c2ccc([N+](=O)[O-])cc2)nc2c(c(=O)c3ccccc3n2C)c1=O was read as USP28 block 1, OTUD3 inh -3, USP30 inh -10 and USP17 block 10.
O=C(Nc1cc(=O)[nH]c2nc(Cc3ccccc3)nn12)c1ccco1 was read as USP28 block -70, OTUD3 inh -40, USP30 inh -242 and USP17 block -125.
Screening CCc1noc(-c2ccc(=O)n(CC(=O)Nc3ccccc3)c2)n1 returned USP28 block 14, OTUD3 inh 16, USP30 inh 38* and USP17 block 22.
For CCn1c(=O)c2ccccc2n(Cc2nc(-c3cccc(OC)c3)no2)c1=O the results were USP28 block -3, OTUD3 inh -1, USP30 inh -39 and USP17 block 5.
Screening O=C(NCCN1CCOCC1)C1CCN(S(=O)(=O)c2ccc(Cl)cc2)CC1 returned USP28 block 6, OTUD3 inh 10, USP30 inh 35* and USP17 block 14.
Screening Cc1ccc2[nH]c3c(=O)n(Cc4cccnc4)cnc3c2c1 returned USP28 block 7, OTUD3 inh 4, USP30 inh 17 and USP17 block 34*.

Screens as filed in PubChem BioAssay.
